Source: PubChem BioAssay AID1159580 (chemical genetic matrix, 2015)
About 2,000 (36%) of roughly 5,500 compounds were called active. Inconclusive results (about 18%) are left out. No stated cut-off is given here; in the data, active means normalized growth mostly below about 0.91 (no sharp cut-off); inconclusive means no clear call, values can overlap the other calls; inactive means mostly above about 0.92. The list shows a part of the results.

Assay: chemical genetic growth profiling, strain panel (AID 1159580);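 further: tested at 20 µM; growth read once vehicle control cultures reached saturation at 30 °C; 1 = growth at the plate median or of vehicle wells; lower values mean less growth of the strain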
Conditions: growth OD

Measured: normalized growth

COC(=O)C1[C@H]2C[C@H]3c4[nH]c5ccccc5c4CCN3C[C@@H]2CC[C@@H]1O (some centres not stated)
inactive: S. cerevisiae deletion strains, locus YJR075W, strain HOC1, active compounds read low 1.02 | S. cerevisiae deletion strains, locus YKL009W, strain mrt4, active compounds read low 0.996 | S. cerevisiae deletion strains, locus YKL068W, active compounds read low 1.01 | S. cerevisiae deletion strains, locus YKL085W, strain MDH1 (second series), active compounds read low 1.01 | S. cerevisiae deletion strains, locus YKL085W, strain MDH1, active compounds read low 1.01 | S. cerevisiae deletion strains, locus YKL160W, strain elf1, active compounds read low 0.987 | S. cerevisiae deletion strains, locus YKL190W, strain CNB1, active compounds read low 1.02 | S. cerevisiae deletion strains, locus YKR001C, strain vps1, active compounds read low 1.02 | S. cerevisiae deletion strains, locus YKR026C, strain gcn3, active compounds read low 0.971 | S. cerevisiae deletion strains, locus YKR091W, strain srl3, active compounds read low 0.985 | S. cerevisiae deletion strains, locus YLL001W, strain dnm1, active compounds read low 0.984 | S. cerevisiae deletion strains, locus YLL026W, active compounds read low 0.965 | S. cerevisiae deletion strains, locus YLL041C, strain sdh2, active compounds read low 0.974 | S. cerevisiae deletion strains, locus YLR027C, strain aat2, active compounds read low 0.988 | S. cerevisiae deletion strains, locus YLR039C, strain RIC1, active compounds read low 1.02 | S. cerevisiae deletion strains, locus YLR058C, strain SHM2, active compounds read low 1.01 | S. cerevisiae deletion strains, locus YLR102C, strain apc9, active compounds read low 1.02 | S. cerevisiae deletion strains, locus YLR113W, strain HOG1, active compounds read low 1.01 | S. cerevisiae deletion strains, locus YLR221C, strain rsa3, active compounds read low 1.01 | S. cerevisiae deletion strains, locus YLR258W, strain gsy2, active compounds read low 0.98 | S. cerevisiae deletion strains, locus YLR262C, strain YPT6 (second series), active compounds read low 0.974 | S. cerevisiae deletion strains, locus YLR262C, strain YPT6, active compounds read low 1 | S. cerevisiae deletion strains, locus YLR268W, strain sec22, active compounds read low 1.06 | S. cerevisiae deletion strains, locus YLR320W, strain mms22, active compounds read low 1.02 | S. cerevisiae deletion strains, locus YLR330W, strain CHS5, active compounds read low 1.01 | S. cerevisiae deletion strains, locus YLR342W, strain FKS1 (second series), active compounds read low 1 | S. cerevisiae deletion strains, locus YLR342W, strain FKS1, active compounds read low 0.981 | S. cerevisiae deletion strains, locus YLR357W, strain rsc2, active compounds read low 0.985 | S. cerevisiae deletion strains, locus YLR370C, strain arc18, active compounds read low 0.965 | S. cerevisiae deletion strains, locus YLR371W, strain rom2, active compounds read low 1.02 | S. cerevisiae deletion strains, locus YLR384C, strain iki3, active compounds read low 0.969 | S. cerevisiae deletion strains, locus YLR418C, strain cdc73, active compounds read low 1.02 | S. cerevisiae deletion strains, locus YML016C, strain PPZ1, active compounds read low 1.01 | S. cerevisiae deletion strains, locus YML032C, strain rad52, active compounds read low 1.03 | S. cerevisiae deletion strains, locus YML120C, strain ndi1, active compounds read low 0.966 | S. cerevisiae deletion strains, locus YML124C, strain tub3, active compounds read low 1.01 | S. cerevisiae deletion strains, locus YMR058W, strain fet3, active compounds read low 0.974 | S. cerevisiae deletion strains, locus YMR078C, strain ctf18, active compounds read low 1.01 | S. cerevisiae deletion strains, locus YMR125W, strain sto1, active compounds read low 0.981 | S. cerevisiae deletion strains, locus YMR129W, active compounds read low 0.988 | S. cerevisiae deletion strains, locus YMR205C, strain PFK2, active compounds read low 0.991 | S. cerevisiae deletion strains, locus YMR223W, strain ubp8, active compounds read low 1.01 | S. cerevisiae deletion strains, locus YMR231W, strain pep5, active compounds read low 0.978 | S. cerevisiae deletion strains, locus YMR263W, strain SAP30, active compounds read low 1.03 | S. cerevisiae deletion strains, locus YMR307W, strain GAS1, active compounds read low 0.952 | S. cerevisiae deletion strains, locus YNL067W, strain RPL9B, active compounds read low 1.03 | S. cerevisiae deletion strains, locus YNL071W, strain lat1, active compounds read low 0.976 | S. cerevisiae deletion strains, locus YNL128W, strain TEP1, active compounds read low 1.02 | S. cerevisiae deletion strains, locus YNL153C, strain GIM3, active compounds read low 1.01 | S. cerevisiae deletion strains, locus YNL183C, strain NPR1, active compounds read low 0.981 | S. cerevisiae deletion strains, locus YNL209W, strain ssb2, active compounds read low 0.959 | S. cerevisiae deletion strains, locus YNL233W, strain BNI4, active compounds read low 1.01 | S. cerevisiae deletion strains, locus YNL248C, strain rpa49, active compounds read low 0.998 | S. cerevisiae deletion strains, locus YNL250W, strain rad50, active compounds read low 1.02 | S. cerevisiae deletion strains, locus YNL271C, strain bni1, active compounds read low 1.02 | S. cerevisiae deletion strains, locus YNL298W, strain CLA4, active compounds read low 1.02 | S. cerevisiae deletion strains, locus YNL307C, strain MCK1, active compounds read low 1.02 | S. cerevisiae deletion strains, locus YNL322C, strain KRE1 (second series), active compounds read low 0.973 | S. cerevisiae deletion strains, locus YNL322C, strain KRE1, active compounds read low 1.02 | S. cerevisiae deletion strains, locus YNR049C, strain mso1, active compounds read low 0.97 | S. cerevisiae deletion strains, locus YNR052C, strain pop2, active compounds read low 1.02 | S. cerevisiae deletion strains, locus YOL006C, strain TOP1, active compounds read low 1.06 | S. cerevisiae deletion strains, locus YOL012C, strain htz1 0.74 | S. cerevisiae deletion strains, locus YOL147C, strain pex11, active compounds read low 1.02 | S. cerevisiae deletion strains, locus YOR001W, strain rrp6, active compounds read low 0.961 | S. cerevisiae deletion strains, locus YOR061W, strain CKA2, active compounds read low 1.01 | S. cerevisiae deletion strains, locus YOR069W, strain VPS5, active compounds read low 1.01 | S. cerevisiae deletion strains, locus YOR070C, strain gyp1, active compounds read low 0.983 | S. cerevisiae deletion strains, locus YOR080W, strain dia2, active compounds read low 0.934 | S. cerevisiae deletion strains, locus YOR083W, strain WHI5, active compounds read low 0.979 | S. cerevisiae deletion strains, locus YOR106W, strain vam3, active compounds read low 0.949 | S. cerevisiae deletion strains, locus YOR136W, strain idh2, active compounds read low 1.02 | S. cerevisiae deletion strains, locus YOR144C, strain elg1, active compounds read low 1.01 | S. cerevisiae deletion strains, locus YOR184W, strain ser1, active compounds read low 1.01 | S. cerevisiae deletion strains, locus YOR231W, strain MKK1, active compounds read low 1.02 | S. cerevisiae deletion strains, locus YOR265W, strain rbl2, active compounds read low 0.978 | S. cerevisiae deletion strains, locus YOR270C, strain vph1, active compounds read low 0.935 | S. cerevisiae deletion strains, locus YOR290C, strain snf2, active compounds read low 0.974 | S. cerevisiae deletion strains, locus YOR316C, strain cot1, active compounds read low 1.02 | S. cerevisiae deletion strains, locus YPL051W, strain arl3, active compounds read low 0.961 | S. cerevisiae deletion strains, locus YPL055C, strain LGE1, active compounds read low 1.02 | S. cerevisiae deletion strains, locus YPL078C, strain atp4, active compounds read low 0.963 | S. cerevisiae deletion strains, locus YPL106C, strain sse1, active compounds read low 0.906 | S. cerevisiae deletion strains, locus YPL240C, strain hsp82, active compounds read low 0.995 | S. cerevisiae deletion strains, locus YPL241C, strain CIN2, active compounds read low 1.01 | S. cerevisiae deletion strains, locus YPL256C, strain CLN2, active compounds read low 0.998 | S. cerevisiae deletion strains, locus YPR119W, strain clb2, active compounds read low 1.02 | S. cerevisiae deletion strains, locus YPR141C, strain kar3, active compounds read low 1.02 | S. cerevisiae deletion strains, locus YPR163C, strain tif3, active compounds read low 1.02 | S. cerevisiae deletion strains, locus YPR167C, strain met16, active compounds read low 1.02 | S. cerevisiae deletion strains, strain wtn01, active compounds read low 1.04 | S. cerevisiae strains, strain wild type, active compounds read low 1
